Results on eleven molecules are retold here after ChEMBL document CHEMBL3988442, “University of Dundee, Small-Polar-MMV Screening Library” (2021).

For some of these results: Results with a measured potency or affinity are listed apart.

What all share (design): scale not given: direction of the effect not stated beside the values
Assay [1] concerns the target Protein translocase subunit SecA (Escherichia coli (strain K12)) (UniProt P10408). The experiment in a line: Assay to Identify E. coli SecA ATPase Inhibitors. It counts as functional. The conditions noted are these: 30 µM.
In assay [2] the target is T1, Ubiquitin-activating enzyme e1, putative (Leishmania donovani (strain BPK282A1)) (UniProt E9BSI1).
T1 sequence (whole entry): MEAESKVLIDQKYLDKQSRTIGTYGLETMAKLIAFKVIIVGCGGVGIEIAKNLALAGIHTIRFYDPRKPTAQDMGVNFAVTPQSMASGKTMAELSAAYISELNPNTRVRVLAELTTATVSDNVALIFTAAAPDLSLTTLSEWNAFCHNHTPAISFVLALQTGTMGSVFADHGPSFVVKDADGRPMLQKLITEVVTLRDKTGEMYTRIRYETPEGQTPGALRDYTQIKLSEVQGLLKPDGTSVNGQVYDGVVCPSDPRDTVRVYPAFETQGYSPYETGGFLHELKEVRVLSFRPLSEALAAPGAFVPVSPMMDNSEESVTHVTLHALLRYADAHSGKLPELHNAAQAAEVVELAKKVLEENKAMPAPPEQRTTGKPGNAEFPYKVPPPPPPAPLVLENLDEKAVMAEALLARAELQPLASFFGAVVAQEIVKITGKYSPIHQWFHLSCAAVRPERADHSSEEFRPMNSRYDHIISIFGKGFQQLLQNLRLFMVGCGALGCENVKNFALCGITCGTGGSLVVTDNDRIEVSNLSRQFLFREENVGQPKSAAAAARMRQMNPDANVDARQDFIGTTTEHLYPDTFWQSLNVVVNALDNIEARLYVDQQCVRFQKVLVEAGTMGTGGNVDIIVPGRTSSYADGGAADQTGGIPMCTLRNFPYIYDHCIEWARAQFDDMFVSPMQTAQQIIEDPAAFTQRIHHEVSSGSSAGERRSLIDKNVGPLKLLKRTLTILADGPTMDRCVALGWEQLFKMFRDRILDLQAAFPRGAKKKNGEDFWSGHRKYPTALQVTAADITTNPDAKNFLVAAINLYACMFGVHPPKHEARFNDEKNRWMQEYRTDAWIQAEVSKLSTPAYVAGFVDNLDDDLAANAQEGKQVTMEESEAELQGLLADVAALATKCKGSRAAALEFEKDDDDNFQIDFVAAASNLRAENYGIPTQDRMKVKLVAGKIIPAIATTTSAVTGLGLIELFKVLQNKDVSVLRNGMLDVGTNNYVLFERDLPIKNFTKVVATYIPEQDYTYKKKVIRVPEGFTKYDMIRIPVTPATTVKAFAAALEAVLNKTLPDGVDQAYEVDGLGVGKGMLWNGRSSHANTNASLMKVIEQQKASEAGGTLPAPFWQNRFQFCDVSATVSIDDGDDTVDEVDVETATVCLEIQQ
Kind of assay: Leishmania donovani Ubiquitin Activating Enzyme (LdE1). The conditions noted are these: 30 µM. Format: functional.

Assay [3] deals with AMP-activated protein kinase, AMPK (Homo sapiens) (UniProt P54646+O43741+P54619+Q9UGJ0+Q9Y478+Q13131+Q9UGI9). Kind of assay: AMP-dependent Kinase enzyme assay. An in vitro enzyme assay that detects ADP turnover that is directly proportional to AMPK activity. This uses naive AMPK that is activated during the assay with MK-8722. Format: functional. To be noted: 30 µM.
In assay [4] the target is Sialic acid-binding Ig-like lectin 9 (Homo sapiens) (UniProt Q9Y336). Kind of assay: Hs-Siglec9 ALPHAscreen SOP 20170721. The conditions noted are these: 10 µM. (In general: Alpha assays give light when donor and acceptor beads are brought close together.)
The subject of a further assay is Trypanosoma cruzi. The experiment in a line: Trypanosoma cruzi phosphomannomutase and mannose-1-phosphate guanylyltransferase assay. To be noted: 10 µM. It counts as functional.
Assay [5] deals with T2, Arginase-2, mitochondrial (Homo sapiens) (UniProt P78540).
T2 sequence (whole entry): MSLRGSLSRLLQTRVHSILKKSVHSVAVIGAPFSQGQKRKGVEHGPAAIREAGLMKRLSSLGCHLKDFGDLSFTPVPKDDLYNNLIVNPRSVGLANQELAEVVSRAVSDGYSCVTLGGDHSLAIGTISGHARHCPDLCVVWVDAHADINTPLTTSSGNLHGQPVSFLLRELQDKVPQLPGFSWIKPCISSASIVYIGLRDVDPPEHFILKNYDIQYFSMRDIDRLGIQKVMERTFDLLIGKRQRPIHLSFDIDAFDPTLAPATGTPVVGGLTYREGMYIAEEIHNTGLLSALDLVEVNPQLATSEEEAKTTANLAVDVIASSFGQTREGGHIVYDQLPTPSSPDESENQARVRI
The experiment in a line: in vitro enzyme assay to detect the production of urea directly proportional to the activity of Arginase II. Also: in the data most compounds retested in dose-response had high values. The conditions noted are these: 33.3 µM. It counts as functional.

The target of assay [6] is T3, Proteasome subunit beta (Trypanosoma cruzi) (UniProt O96673).
T3 sequence (whole entry): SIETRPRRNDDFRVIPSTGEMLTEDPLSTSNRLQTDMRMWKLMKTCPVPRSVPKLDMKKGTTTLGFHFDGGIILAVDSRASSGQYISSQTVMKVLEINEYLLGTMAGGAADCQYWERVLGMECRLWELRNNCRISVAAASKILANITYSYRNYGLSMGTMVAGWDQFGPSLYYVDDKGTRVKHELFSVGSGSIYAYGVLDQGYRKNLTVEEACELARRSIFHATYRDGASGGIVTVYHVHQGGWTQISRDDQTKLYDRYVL
The experiment in a line: Trypanosoma cruzi proteasome chymotrypsin-like activity (TcProtChymo) assay. Also: in the data most compounds retested in dose-response had high values. Format: functional. To be noted: 9.37 µM.

The species named for another assay is Homo sapiens. The experiment in a line: To identify inhibition of the IFN signalling (Jak-Stat) pathway via expression of an eGFP reporter gene under the control of an IFN-stimulated response element (ISRE) containing MxA promoter. Format: functional. To be noted: 30 µM.
Assay [7] has as its target T4, Tyrosyl-tRNA synthetase, putative (Trypanosoma cruzi (strain CL Brener)) (UniProt Q4DSP6).
T4 sequence (whole entry): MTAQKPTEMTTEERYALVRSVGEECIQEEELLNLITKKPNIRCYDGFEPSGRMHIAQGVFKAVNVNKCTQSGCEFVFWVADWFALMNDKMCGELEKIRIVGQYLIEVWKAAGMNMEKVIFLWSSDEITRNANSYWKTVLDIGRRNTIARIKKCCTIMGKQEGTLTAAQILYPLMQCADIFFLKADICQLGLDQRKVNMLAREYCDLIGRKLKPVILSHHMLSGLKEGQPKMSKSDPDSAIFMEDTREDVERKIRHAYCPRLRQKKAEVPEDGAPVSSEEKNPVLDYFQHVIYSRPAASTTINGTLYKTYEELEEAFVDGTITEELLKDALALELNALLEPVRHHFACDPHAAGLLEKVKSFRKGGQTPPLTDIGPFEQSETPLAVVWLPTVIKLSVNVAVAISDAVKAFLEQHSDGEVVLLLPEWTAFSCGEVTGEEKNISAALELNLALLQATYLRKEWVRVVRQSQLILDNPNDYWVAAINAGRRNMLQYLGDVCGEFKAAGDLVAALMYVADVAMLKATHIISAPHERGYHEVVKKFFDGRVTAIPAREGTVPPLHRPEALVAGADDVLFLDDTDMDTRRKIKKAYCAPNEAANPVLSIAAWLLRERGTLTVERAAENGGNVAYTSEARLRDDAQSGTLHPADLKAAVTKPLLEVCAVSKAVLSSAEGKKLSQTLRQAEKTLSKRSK
The experiment in a line: Trypanosoma cruzi tyrosyl tRNA synthetase (TcYRS) _High Tyrosine SOP. Also: in the data most compounds retested in dose-response had high values. Format: functional. To be noted: 30 µM.

The target in assay [8] is T4, Tyrosyl-tRNA synthetase, putative (Trypanosoma cruzi (strain CL Brener)). The experiment in a line: Trypanosoma cruzi tyrosyl tRNA synthetase (TcYRS) SOP. The conditions noted are these: 30 µM. It counts as functional.
In assay [9] the target is Chromo domain-containing protein 1 (Saccharomyces cerevisiae (strain ATCC 204508 / S288c) (Baker's yeast)) (UniProt P32657). Kind of assay: ScCHD-1 Enzyme Inhibition Assay. Also: in the data most compounds retested in dose-response had high values. It counts as functional. To be noted: 30 µM.
Sequence of Chromo domain-containing protein 1 (Saccharomyces cerevisiae (strain ATCC 204508 / S288c) (Baker's yeast)) (P32657 whole entry, the tested form may be a part): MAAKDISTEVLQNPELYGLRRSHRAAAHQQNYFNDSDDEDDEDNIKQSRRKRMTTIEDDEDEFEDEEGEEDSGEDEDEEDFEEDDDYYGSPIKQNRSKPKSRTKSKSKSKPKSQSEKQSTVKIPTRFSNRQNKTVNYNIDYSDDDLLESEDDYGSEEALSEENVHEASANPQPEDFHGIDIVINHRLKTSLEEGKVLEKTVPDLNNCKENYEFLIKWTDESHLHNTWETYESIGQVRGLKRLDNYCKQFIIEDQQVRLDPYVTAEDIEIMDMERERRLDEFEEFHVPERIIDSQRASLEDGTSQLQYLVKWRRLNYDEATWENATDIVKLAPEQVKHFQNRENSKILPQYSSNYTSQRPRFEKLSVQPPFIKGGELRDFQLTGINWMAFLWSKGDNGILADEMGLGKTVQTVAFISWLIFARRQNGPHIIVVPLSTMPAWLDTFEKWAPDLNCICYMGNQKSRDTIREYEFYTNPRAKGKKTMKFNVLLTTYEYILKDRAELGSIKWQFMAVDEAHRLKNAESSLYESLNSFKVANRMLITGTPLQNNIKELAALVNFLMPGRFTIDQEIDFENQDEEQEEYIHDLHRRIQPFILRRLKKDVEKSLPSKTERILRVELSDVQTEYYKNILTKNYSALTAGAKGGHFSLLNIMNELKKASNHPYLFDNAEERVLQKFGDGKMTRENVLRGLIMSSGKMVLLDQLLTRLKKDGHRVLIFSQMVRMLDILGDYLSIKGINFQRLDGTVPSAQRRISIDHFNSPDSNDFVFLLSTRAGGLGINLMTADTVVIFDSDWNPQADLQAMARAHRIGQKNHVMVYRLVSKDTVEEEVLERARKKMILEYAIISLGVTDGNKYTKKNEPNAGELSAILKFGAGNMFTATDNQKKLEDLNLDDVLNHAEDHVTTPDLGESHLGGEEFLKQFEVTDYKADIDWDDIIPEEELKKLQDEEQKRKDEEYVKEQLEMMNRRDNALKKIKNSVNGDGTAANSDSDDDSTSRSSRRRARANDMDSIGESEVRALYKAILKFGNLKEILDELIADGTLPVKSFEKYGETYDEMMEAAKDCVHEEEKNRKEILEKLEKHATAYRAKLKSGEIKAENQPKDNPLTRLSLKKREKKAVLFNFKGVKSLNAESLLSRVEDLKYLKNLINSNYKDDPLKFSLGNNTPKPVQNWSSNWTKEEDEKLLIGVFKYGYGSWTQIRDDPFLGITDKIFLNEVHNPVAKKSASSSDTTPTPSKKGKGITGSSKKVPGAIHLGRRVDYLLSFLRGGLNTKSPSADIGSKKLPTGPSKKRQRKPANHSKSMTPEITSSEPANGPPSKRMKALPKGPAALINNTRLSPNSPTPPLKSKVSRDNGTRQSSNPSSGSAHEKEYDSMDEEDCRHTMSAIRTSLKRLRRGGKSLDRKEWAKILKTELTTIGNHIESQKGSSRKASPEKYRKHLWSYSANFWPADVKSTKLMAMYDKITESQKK

Sequence of Sialic acid-binding Ig-like lectin 9 (Homo sapiens) (Q9Y336 whole entry): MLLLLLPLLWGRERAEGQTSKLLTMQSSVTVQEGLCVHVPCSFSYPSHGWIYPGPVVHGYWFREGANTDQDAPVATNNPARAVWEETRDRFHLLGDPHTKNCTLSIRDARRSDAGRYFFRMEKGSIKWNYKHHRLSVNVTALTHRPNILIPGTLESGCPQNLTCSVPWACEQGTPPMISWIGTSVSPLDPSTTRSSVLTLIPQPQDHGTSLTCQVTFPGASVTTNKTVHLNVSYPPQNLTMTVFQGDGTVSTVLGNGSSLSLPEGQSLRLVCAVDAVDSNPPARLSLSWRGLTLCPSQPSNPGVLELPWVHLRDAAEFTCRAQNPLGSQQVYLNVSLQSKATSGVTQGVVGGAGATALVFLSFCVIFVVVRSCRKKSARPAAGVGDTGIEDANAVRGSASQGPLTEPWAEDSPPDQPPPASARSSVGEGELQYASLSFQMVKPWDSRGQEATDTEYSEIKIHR
Sequence of Protein translocase subunit SecA (Escherichia coli (strain K12)) (P10408 whole entry): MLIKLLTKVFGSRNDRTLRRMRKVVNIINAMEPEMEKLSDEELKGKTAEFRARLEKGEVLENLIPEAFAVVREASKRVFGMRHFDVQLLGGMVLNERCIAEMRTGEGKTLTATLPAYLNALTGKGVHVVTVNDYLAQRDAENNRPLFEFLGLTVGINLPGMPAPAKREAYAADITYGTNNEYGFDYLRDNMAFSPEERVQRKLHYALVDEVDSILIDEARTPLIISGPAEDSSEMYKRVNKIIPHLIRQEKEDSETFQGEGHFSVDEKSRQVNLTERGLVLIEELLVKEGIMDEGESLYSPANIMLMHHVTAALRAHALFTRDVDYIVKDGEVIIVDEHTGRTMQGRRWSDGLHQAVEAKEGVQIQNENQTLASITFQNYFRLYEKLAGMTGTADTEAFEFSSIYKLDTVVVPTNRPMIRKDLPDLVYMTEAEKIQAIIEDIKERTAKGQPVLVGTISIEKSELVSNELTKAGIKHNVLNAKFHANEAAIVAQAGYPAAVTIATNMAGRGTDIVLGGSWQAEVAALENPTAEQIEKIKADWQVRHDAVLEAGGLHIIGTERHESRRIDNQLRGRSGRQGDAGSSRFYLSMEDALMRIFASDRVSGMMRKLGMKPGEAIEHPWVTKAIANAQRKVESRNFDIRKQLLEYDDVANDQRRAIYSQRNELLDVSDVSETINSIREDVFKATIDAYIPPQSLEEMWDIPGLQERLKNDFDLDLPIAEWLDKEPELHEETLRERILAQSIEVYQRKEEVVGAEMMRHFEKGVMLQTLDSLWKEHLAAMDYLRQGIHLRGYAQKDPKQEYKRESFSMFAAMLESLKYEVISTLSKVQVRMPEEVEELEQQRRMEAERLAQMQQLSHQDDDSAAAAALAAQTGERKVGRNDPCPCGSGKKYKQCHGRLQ

As to `NC(=O)COc1ccc(CNCc2ccc(F)c(F)c2)cc1`, the Percent Effect was -4.2% in assay [1]; 6.94% in assay [2]; 2.35% in assay [3]; -0.752% in assay [4]; 0.486% with Trypanosoma cruzi; 3.53% in assay [5]. The Percent Effect was 11.2% in [6]; -7.28% in the assay listed under Homo sapiens; 7.37% in assay [7]; 7.69% in assay [8]; -2.75% in [9].

Regarding `Cc1ccc(CN2CC3(CCN(C(=O)c4cscn4)C3)C2)s1`, the Percent Effect in assay [1] is 1.32%; in assay [2], 0%; in assay [3], 1.31%; in assay [4] it was 11.8%; in the assay with Trypanosoma cruzi, -2.98%; in assay [5], 3.19%. Also, the Percent Effect in [6] was 9.85%; in the assay filed under Homo sapiens it was -1.49%; in assay [7] it was 7.29%; in [8], -1.24%; in assay [9], -1.23%.

For the molecule `O=C(Cc1ccsc1)N1CCn2cc(CN3CCCC3)nc2C1`, the Percent Effect in assay [1] is -1.1%; in [2], 8.22%; in assay [3], -4.43%; in assay [4], 11.5%; in the assay with Trypanosoma cruzi, 8.33%; in assay [5], -9.98%. Also, the Percent Effect in assay [6] is 20.1%; in the assay listed under Homo sapiens it was -16%; in assay [7], 14.6%; in assay [8], 23.5%; in assay [9] it was -4.19%.

For the molecule `CSCCC(=O)N1CCC(Oc2cc(C)ccc2F)(C(=O)O)CC1`, the Percent Effect in assay [1] was -1.39%; in assay [2], -1.39%; in [3], -5.71%; in assay [4], -2.17%; in the assay on Trypanosoma cruzi, -2.43%; in assay [5], -1.32%. Also, the Percent Effect in assay [6] is 0.351%; in the assay listed under Homo sapiens, -30.7%; in assay [7] it was -2.1%; in [8], 2.56%; in [9], 2.79%.

On to `OCCOCCN1CCCC1c1nc2cc(F)ccc2[nH]1` (stereo unspecified), for which the Percent Effect was 7.36% in [1]; 21.9% in assay [2]; -1.73% in assay [3]; -1.07% in assay [4]; -13.1% in the assay on Trypanosoma cruzi; -2.4% in assay [5]. In addition, the Percent Effect is 14.3% in [6]; 9.67% in the assay filed under Homo sapiens; 11.5% in [7]; 18.5% in assay [8]; -1.92% in [9].

Turning to `CCc1nc(NCC(=O)N2CCOCC2)c2c(n1)c(C)nn2CC`, the Percent Effect in assay [1] is -2.78%; in assay [2], 6.67%; in assay [3] it was 0.5%; in [4] it was 7.26%; in the assay on Trypanosoma cruzi it was -6.09%; in assay [5], -6.87%. For the same molecule, the Percent Effect in [6] is 10.7%; in the assay filed under Homo sapiens, -5.15%; in assay [7] it was 2.12%; in assay [8] it was 5.13%; in assay [9] it was -5.78%.

As to `O=C(CCc1ccccn1)N1CCc2cc(Cl)cc(Cl)c2C1`, the Percent Effect is -0.0645% in [1]; 7.79% in [2]; 5.1% in [3]; 1.57% in assay [4]; -9.34% in the assay with Trypanosoma cruzi; -17.9% in [5]. Moreover, the Percent Effect in assay [6] was 15%; in the assay filed under Homo sapiens, 47.7%; in assay [7] it was -1.07%; in [8], -3.7%; in [9], -2.98%.

For the molecule `CC(=O)N(Cc1noc(C2CC2)n1)C1CCN(Cc2nccn2C)C1` (stereo unspecified), the Percent Effect in assay [1] was -1.42%; in assay [2], 16.2%; in [3] it was -8.4%; in assay [4] it was -4.39%; in the assay on Trypanosoma cruzi, -6.22%; in [5] it was -4.25%. Besides, the Percent Effect in assay [6] is 11.1%; in the assay filed under Homo sapiens it was 11.5%; in [7], 3.96%; in assay [8], 18.3%; in assay [9] it was -5.65%.

With `CN(C)S(=O)(=O)N1CCC2(COCc3cnc(-c4ccccc4)nc32)C1` (stereo unspecified), the Percent Effect in assay [1] was -3.52%; in assay [2], 13.3%; in [3] it was 1.46%; in assay [4], -2.12%; in the assay on Trypanosoma cruzi, 4.44%; in assay [5], -1.25%. Further, the Percent Effect is 12.3% in assay [6]; 12.3% in the assay listed under Homo sapiens; -8.33% in [7]; 2.5% in assay [8]; -4.77% in [9].

`CCOCCn1nc(C)cc1C(=O)N1CC[C@](C)(O)[C@H](C)C1`: the Percent Effect in assay [1] was -5.83%; in [2], 5.41%; in [3], -0.231%; in [4] it was 3.85%; in the assay with Trypanosoma cruzi, -4.25%; in assay [5] it was -1.91%. The Percent Effect in assay [6] was 6.03%; in the assay filed under Homo sapiens it was -3.48%; in [7], 2.65%; in assay [8], 9.76%; in assay [9], -1.04%.

With `Cc1cccc(N2CCN(CCNC(=O)C(C)n3cncn3)CC2)c1` (stereo unspecified), the Percent Effect in assay [1] was -4.94%; in assay [2], 28.9%; in assay [3], -8.42%; in assay [4] it was -3.17%; with Trypanosoma cruzi it was 3.83%; in assay [5] it was -3.96%. In addition, the Percent Effect was 15% in [6]; 9.51% in the assay listed under Homo sapiens; 7.39% in [7]; 23.5% in assay [8]; -10.7% in assay [9].
